Our source for the Percent Effect values is ChEMBL document CHEMBL3988442, “University of Dundee, Small-Polar-MMV Screening Library” (2021).

For part of these data: Entries with a potency or affinity are not part of this list.

Common to all, as to design: scale not given: direction of the effect not stated beside the values
Test [1] addresses Protein translocase subunit SecA (Escherichia coli (strain K12)) (UniProt P10408). Put plainly: Assay to Identify E. coli SecA ATPase Inhibitors. The test is classed as functional. Particulars: 30 µM.
The target of test [2] is T1, Ubiquitin-activating enzyme e1, putative (Leishmania donovani (strain BPK282A1)) (UniProt E9BSI1).
T1 sequence (whole entry): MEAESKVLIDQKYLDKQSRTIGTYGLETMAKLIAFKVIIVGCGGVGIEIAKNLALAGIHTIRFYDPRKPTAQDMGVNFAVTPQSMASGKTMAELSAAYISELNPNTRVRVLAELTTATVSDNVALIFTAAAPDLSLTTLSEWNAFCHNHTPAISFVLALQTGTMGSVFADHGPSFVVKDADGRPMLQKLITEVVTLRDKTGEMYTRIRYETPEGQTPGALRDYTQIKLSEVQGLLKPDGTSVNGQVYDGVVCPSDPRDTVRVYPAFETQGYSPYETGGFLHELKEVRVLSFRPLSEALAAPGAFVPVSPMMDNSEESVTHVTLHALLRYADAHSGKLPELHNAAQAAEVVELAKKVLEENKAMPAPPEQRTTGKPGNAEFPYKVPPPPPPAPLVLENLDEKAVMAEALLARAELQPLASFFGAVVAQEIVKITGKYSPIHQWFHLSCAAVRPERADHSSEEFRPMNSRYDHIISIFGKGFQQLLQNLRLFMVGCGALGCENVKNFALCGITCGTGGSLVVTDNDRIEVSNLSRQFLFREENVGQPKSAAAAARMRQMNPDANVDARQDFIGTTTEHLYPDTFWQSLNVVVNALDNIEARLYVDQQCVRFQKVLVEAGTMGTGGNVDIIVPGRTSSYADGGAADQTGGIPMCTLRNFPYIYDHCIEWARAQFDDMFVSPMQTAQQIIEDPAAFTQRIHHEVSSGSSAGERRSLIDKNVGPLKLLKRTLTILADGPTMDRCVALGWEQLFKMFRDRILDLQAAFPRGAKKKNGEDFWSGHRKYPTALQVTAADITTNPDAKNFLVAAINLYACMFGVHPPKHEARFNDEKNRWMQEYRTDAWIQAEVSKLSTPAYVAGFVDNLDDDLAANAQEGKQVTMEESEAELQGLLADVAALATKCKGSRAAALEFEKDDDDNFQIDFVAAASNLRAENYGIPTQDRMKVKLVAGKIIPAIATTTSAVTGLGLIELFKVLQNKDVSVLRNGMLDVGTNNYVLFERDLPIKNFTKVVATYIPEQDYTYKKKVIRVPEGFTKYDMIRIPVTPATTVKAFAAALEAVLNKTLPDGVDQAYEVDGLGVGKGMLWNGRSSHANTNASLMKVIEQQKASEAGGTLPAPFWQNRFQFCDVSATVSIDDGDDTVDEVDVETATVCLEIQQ
Description: Leishmania donovani Ubiquitin Activating Enzyme (LdE1). The test is classed as functional. Particulars: 30 µM.

For test [3], the target named is AMP-activated protein kinase, AMPK (Homo sapiens) (UniProt P54646+O43741+P54619+Q9UGJ0+Q9Y478+Q13131+Q9UGI9). Description: AMP-dependent Kinase enzyme assay. An in vitro enzyme assay that detects ADP turnover that is directly proportional to AMPK activity. This uses naive AMPK that is activated during the assay with MK-8722. The test is classed as functional. Particulars: 30 µM.

Test [4] has as its target Sialic acid-binding Ig-like lectin 9 (Homo sapiens) (UniProt Q9Y336). Put plainly: Hs-Siglec9 ALPHAscreen SOP 20170721. The conditions noted are these: 10 µM. On the technique in general: In Alpha technology, singlet oxygen from a donor bead excites a nearby acceptor bead.
In another test the test system is Trypanosoma cruzi. Put plainly: Trypanosoma cruzi phosphomannomutase and mannose-1-phosphate guanylyltransferase assay. The test is classed as functional. The conditions noted are these: 10 µM.
The target of test [5] is T2, Arginase-2, mitochondrial (Homo sapiens) (UniProt P78540).
T2 sequence (whole entry): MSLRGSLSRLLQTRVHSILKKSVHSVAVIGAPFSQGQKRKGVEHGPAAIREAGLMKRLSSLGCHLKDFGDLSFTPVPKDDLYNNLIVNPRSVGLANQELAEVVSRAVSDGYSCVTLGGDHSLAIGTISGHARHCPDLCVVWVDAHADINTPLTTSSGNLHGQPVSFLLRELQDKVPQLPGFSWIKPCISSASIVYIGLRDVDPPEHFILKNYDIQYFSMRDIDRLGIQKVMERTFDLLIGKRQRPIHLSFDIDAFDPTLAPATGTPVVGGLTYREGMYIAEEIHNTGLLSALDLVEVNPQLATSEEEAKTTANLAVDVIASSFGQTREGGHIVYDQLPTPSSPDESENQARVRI
Description: in vitro enzyme assay to detect the production of urea directly proportional to the activity of Arginase II. Further: in the data most compounds retested in dose-response had high values. It counts as functional. The conditions noted are these: 33.3 µM.

In test [6] the target is T3, Proteasome subunit beta (Trypanosoma cruzi) (UniProt O96673).
T3 sequence (whole entry): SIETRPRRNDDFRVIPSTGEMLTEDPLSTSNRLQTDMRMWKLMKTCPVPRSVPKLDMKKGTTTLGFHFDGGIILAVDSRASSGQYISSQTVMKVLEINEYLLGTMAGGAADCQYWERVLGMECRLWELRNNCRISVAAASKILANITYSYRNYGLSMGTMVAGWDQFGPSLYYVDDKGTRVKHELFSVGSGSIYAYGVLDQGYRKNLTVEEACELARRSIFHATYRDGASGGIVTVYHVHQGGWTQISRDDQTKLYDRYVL
Put plainly: Trypanosoma cruzi proteasome chymotrypsin-like activity (TcProtChymo) assay. Further: in the data most compounds retested in dose-response had high values. Particulars: 9.37 µM. The test is classed as functional.

For the next test, the species on record is Homo sapiens. Put plainly: To identify inhibition of the IFN signalling (Jak-Stat) pathway via expression of an eGFP reporter gene under the control of an IFN-stimulated response element (ISRE) containing MxA promoter. The test is classed as functional. Particulars: 30 µM. Background: A reporter such as luciferase makes a cellular process visible.
Test [7] deals with T4, Tyrosyl-tRNA synthetase, putative (Trypanosoma cruzi (strain CL Brener)) (UniProt Q4DSP6).
T4 sequence (whole entry): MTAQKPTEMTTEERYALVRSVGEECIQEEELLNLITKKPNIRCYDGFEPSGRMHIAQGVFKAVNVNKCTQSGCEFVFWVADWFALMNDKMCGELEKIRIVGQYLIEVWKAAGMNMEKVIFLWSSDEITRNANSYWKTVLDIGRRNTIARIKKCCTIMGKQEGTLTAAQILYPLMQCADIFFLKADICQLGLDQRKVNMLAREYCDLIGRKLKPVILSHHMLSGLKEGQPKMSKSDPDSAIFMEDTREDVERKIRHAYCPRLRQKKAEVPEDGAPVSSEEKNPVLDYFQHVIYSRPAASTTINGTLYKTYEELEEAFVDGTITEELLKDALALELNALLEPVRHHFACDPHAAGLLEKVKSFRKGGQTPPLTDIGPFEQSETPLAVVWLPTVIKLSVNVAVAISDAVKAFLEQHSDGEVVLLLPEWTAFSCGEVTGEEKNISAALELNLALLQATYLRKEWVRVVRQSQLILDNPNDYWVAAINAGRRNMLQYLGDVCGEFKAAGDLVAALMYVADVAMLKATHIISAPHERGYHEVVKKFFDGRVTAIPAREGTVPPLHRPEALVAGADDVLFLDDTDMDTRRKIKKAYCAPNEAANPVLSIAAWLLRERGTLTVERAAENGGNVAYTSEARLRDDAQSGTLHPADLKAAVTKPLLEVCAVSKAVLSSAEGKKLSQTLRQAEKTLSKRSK
Put plainly: Trypanosoma cruzi tyrosyl tRNA synthetase (TcYRS) _High Tyrosine SOP. Further: in the data most compounds retested in dose-response had high values. It counts as functional. The conditions noted are these: 30 µM.

The target in test [8] is T4, Tyrosyl-tRNA synthetase, putative (Trypanosoma cruzi (strain CL Brener)). Put plainly: Trypanosoma cruzi tyrosyl tRNA synthetase (TcYRS) SOP. The test is classed as functional. Particulars: 30 µM.
In test [9] the target is Chromo domain-containing protein 1 (Saccharomyces cerevisiae (strain ATCC 204508 / S288c) (Baker's yeast)) (UniProt P32657). Description: ScCHD-1 Enzyme Inhibition Assay. Further: in the data most compounds retested in dose-response had high values. The test is classed as functional. Particulars: 30 µM.
Chromo domain-containing protein 1 (Saccharomyces cerevisiae (strain ATCC 204508 / S288c) (Baker's yeast)), sequence (P32657 whole entry, the tested form may be a part): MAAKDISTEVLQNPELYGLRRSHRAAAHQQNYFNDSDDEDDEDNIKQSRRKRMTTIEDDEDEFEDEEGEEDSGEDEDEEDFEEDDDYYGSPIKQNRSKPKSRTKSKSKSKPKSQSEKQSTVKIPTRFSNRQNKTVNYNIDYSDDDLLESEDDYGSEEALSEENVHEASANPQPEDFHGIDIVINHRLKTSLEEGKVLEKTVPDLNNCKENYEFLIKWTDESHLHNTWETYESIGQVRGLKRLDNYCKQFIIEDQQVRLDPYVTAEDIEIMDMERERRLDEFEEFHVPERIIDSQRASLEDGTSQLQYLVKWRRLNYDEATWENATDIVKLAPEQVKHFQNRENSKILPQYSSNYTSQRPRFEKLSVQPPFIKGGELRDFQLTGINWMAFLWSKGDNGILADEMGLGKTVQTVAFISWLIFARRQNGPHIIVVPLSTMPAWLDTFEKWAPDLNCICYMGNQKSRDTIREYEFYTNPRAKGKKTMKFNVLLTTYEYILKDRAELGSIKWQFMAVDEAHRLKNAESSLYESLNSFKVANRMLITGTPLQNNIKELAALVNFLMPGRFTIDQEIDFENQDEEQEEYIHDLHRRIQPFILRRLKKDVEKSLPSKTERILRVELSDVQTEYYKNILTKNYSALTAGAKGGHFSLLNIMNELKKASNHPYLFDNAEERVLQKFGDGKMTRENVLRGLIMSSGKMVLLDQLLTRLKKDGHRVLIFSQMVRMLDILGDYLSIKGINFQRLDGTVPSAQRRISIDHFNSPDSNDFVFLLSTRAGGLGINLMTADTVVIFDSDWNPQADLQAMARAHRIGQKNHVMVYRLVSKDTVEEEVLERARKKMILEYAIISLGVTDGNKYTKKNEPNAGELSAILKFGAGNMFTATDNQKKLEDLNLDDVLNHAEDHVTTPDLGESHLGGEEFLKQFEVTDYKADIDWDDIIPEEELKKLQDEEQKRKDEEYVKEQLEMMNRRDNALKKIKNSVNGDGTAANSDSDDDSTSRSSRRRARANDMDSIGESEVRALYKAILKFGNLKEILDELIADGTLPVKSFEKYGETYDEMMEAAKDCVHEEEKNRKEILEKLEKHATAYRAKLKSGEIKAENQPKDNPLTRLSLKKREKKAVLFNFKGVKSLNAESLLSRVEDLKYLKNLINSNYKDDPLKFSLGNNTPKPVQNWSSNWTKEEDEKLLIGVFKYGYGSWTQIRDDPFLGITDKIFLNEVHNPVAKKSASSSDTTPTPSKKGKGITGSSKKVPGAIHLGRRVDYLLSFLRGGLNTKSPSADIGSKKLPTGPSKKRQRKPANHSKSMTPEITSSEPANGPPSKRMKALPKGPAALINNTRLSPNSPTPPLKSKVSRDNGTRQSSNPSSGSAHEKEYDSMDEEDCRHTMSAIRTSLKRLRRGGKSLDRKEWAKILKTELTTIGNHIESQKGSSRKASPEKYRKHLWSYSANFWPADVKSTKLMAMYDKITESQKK

Protein translocase subunit SecA (Escherichia coli (strain K12)), sequence (P10408 whole entry): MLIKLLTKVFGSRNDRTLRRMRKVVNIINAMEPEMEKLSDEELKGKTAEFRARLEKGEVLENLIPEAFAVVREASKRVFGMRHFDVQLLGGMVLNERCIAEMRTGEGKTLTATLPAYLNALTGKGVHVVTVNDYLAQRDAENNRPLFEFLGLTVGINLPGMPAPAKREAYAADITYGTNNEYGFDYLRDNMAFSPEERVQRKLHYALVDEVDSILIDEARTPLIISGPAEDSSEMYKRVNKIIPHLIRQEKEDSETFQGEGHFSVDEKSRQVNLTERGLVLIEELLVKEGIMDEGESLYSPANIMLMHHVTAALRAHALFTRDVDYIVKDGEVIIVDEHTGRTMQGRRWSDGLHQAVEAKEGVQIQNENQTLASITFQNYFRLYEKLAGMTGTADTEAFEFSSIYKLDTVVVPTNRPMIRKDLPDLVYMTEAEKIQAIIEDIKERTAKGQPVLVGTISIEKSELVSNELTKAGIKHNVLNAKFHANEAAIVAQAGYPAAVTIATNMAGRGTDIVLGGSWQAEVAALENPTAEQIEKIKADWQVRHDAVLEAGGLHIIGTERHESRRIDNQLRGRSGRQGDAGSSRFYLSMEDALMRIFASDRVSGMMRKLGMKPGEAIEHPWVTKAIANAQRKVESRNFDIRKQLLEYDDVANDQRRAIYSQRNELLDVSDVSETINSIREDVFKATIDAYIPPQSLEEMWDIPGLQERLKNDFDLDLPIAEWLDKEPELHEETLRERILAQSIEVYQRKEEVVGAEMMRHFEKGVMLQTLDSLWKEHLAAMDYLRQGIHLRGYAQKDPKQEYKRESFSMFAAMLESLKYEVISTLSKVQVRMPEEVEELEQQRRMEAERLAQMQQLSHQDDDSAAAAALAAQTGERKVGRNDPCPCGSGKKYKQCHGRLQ
Sialic acid-binding Ig-like lectin 9 (Homo sapiens), sequence (Q9Y336 whole entry): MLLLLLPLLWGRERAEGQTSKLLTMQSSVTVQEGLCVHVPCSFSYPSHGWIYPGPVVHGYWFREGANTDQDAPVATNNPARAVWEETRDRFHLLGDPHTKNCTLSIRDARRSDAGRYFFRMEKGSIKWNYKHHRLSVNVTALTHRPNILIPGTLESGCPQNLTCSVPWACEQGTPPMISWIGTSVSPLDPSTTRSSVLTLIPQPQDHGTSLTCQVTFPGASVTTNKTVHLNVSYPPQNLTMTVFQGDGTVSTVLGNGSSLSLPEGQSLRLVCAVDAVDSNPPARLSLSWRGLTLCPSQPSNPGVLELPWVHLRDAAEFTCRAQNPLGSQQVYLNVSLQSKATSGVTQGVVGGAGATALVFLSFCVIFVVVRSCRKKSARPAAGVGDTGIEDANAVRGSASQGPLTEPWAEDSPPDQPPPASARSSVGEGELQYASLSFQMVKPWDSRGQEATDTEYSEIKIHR

Regarding `CC(C)(C)c1noc(CN2CCN(C(=O)c3cccs3)CC2)n1`, the Percent Effect in test [1] was -2.39%; in test [2] it was 10.4%; in [3], 4.2%; in test [4] it was -5.86%; in the test on Trypanosoma cruzi it was -4.68%; in [5] it was 4.27%. The Percent Effect in [6] was 10.3%; in the test filed under Homo sapiens, 19.4%; in test [7] it was 7.77%; in [8], 14.6%; in [9] it was -7.8%.
As to `CC(=O)NCCc1ccc(C(=O)N2CCCC2c2cnn(C)c2)cc1` (centres undefined), the Percent Effect in [1] is -1.4%; in [2] it was 21.1%; in test [3] it was -6.64%; in test [4] it was -8.62%; in the test on Trypanosoma cruzi it was 2.89%; in test [5], -3.6%. For the same compound, the Percent Effect in test [6] was 11.9%; in the test filed under Homo sapiens, 1.72%; in [7] it was 4.43%; in [8], 16.1%; in test [9], -8.59%.
For the compound `Cc1ccc(-c2cccc(-c3ccn(CCN4CCCC4)n3)c2)nn1`, the Percent Effect in test [1] was -0.771%; in test [2], -8.11%; in test [3], -1.02%; in test [4], 3.72%; in the test on Trypanosoma cruzi it was -3.09%; in test [5], 0.952%. Moreover, the Percent Effect came out at 4.31% in [6]; 7.06% in the test listed under Homo sapiens; 5.82% in [7]; 0% in test [8]; 0.00646% in test [9].
On to `CN1CCN(Cc2cn3c(n2)CN(C(=O)N2CCOCC2)CC3)CC1`, for which the Percent Effect was -6.56% in test [1]; 5.2% in [2]; 1.33% in test [3]; 22.1% in [4]; 3.25% with Trypanosoma cruzi; -5.52% in [5]. Moreover, the Percent Effect in [6] is 0.499%; in the test filed under Homo sapiens, -12.5%; in test [7], 4.3%; in test [8], 11.1%; in test [9], 0.336%.
As for `CCS(=O)(=O)N1C[C@H]2CCC[C@@]2(COc2ccccn2)C1`, the Percent Effect in [1] is -2.05%; in test [2], 12%; in test [3], -6.57%; in [4], 2.8%; with Trypanosoma cruzi it was -0.393%; in test [5] it was -6.16%. The Percent Effect is 10.5% in [6]; 33% in the test listed under Homo sapiens; 2.12% in [7]; 5.13% in test [8]; -1.39% in test [9].
For `CC(C(=O)N1CCc2ccccc2C1)n1cc(Br)cn1` (centres undefined), the Percent Effect in test [1] is -0.393%; in [2], 0%; in [3] it was -6.91%; in [4], 6.63%; in the test on Trypanosoma cruzi, 4.42%; in test [5] it was -6.9%. Moreover, the Percent Effect in test [6] was 7.82%; in the test filed under Homo sapiens, 19.8%; in test [7] it was 4.3%; in test [8], 13.6%; in test [9], -3.62%.
As to `CN(C(=O)c1ccccn1)c1nc2c(s1)CCc1c-2cnn1C`, the Percent Effect in [1] was -3.06%; in test [2] it was 52.7%; in test [3], 11%; in test [4], -2.4%; in the test with Trypanosoma cruzi, 4.94%; in [5], -4.41%. The Percent Effect in test [6] is 11.5%; in the test listed under Homo sapiens it was 16.9%; in test [7], -4.3%; in test [8], 1.3%; in [9], -15.7%.
Take `Cc1cc2c(=O)n3c(nc2s1)CCN(Cc1ccncc1)CC3`: the Percent Effect in test [1] is 2.21%; in [2] it was 4.05%; in test [3], 13.8%; in test [4] it was -10.1%; in the test on Trypanosoma cruzi, -4.94%; in [5] it was 5.8%. Further, the Percent Effect in test [6] is 4.21%; in the test filed under Homo sapiens, 19.7%; in test [7], 3.23%; in test [8], 9.09%; in [9], -10.3%.
As to `C1CC(CN2CCO[C@H]3[C@H](OCC4CC4)CC[C@@H]32)CCO1`, the Percent Effect in test [1] is -7.62%; in [2], 2.7%; in test [3], -2.6%; in test [4], -1.5%; in the test on Trypanosoma cruzi, -2.93%; in [5] it was 2.08%. Moreover, the Percent Effect was 16.3% in test [6]; 7.72% in the test filed under Homo sapiens; 5.94% in test [7]; 3.66% in [8]; -1.93% in test [9].
